# In PMC11006913:
# Numbering of substitutions follows the chain as printed.
# Target: T1, NKX2-4 (Homo sapiens, UniProt Q9H2Z4 175-261, P217L)
# T1 sequence: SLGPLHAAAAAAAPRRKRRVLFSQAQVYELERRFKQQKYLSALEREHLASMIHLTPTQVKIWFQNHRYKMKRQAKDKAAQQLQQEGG
# Test: PBM; 200 nM protein, PBS
# Conditions: dsDNA, one strand shown
row,Sequence,binding signal
1,CACTTTGA,"11.7 upbm affinity estimate (log intensity, higher = more binding, comparable within an allelic series)"
2,ACTCATAG,"11.7 upbm affinity estimate (log intensity, higher = more binding, comparable within an allelic series)"
3,AGAGTGAG,"11.5 upbm affinity estimate (log intensity, higher = more binding, comparable within an allelic series)"
4,CAAGCCAG,"9.67 upbm affinity estimate (log intensity, higher = more binding, comparable within an allelic series)"
5,CCAGTCAC,"9.45 upbm affinity estimate (log intensity, higher = more binding, comparable within an allelic series)"
6,ACGCCTTG,"9.82 upbm affinity estimate (log intensity, higher = more binding, comparable within an allelic series)"
7,GTACTCGA,"12.4 upbm affinity estimate (log intensity, higher = more binding, comparable within an allelic series)"
8,CCGACGTC,"9.19 upbm affinity estimate (log intensity, higher = more binding, comparable within an allelic series)"
9,CCGAGACG,"9.51 upbm affinity estimate (log intensity, higher = more binding, comparable within an allelic series)"
10,ACGGCGCC,"9.61 upbm affinity estimate (log intensity, higher = more binding, comparable within an allelic series)"
11,GCTGTGCA,"9.63 upbm affinity estimate (log intensity, higher = more binding, comparable within an allelic series)"
12,AAGAGGGG,"11.9 upbm affinity estimate (log intensity, higher = more binding, comparable within an allelic series)"
13,ACCTGGGC,"9.66 upbm affinity estimate (log intensity, higher = more binding, comparable within an allelic series)"
14,TCCACTCA,"12.4 upbm affinity estimate (log intensity, higher = more binding, comparable within an allelic series)"
15,ATGAGTGG,"12.4 upbm affinity estimate (log intensity, higher = more binding, comparable within an allelic series)"
16,AAAGTACT,"12.4 upbm affinity estimate (log intensity, higher = more binding, comparable within an allelic series)"
17,AAACCCCC,"9.69 upbm affinity estimate (log intensity, higher = more binding, comparable within an allelic series)"
18,CCGGTAAC,"9.94 upbm affinity estimate (log intensity, higher = more binding, comparable within an allelic series)"
19,CCGGCTCA,"9.54 upbm affinity estimate (log intensity, higher = more binding, comparable within an allelic series)"
20,CTGCGTCC,"9.76 upbm affinity estimate (log intensity, higher = more binding, comparable within an allelic series)"

row,Sequence,binding signal
1,AAAATGCG,"9.82 upbm affinity estimate (log intensity, higher = more binding, comparable within an allelic series)"
2,GAGTGCCA,"12.1 upbm affinity estimate (log intensity, higher = more binding, comparable within an allelic series)"
3,CGGCGTTA,"9.81 upbm affinity estimate (log intensity, higher = more binding, comparable within an allelic series)"
4,ATCACACC,"9.96 upbm affinity estimate (log intensity, higher = more binding, comparable within an allelic series)"
5,CAAACCCG,"9.56 upbm affinity estimate (log intensity, higher = more binding, comparable within an allelic series)"
6,GAGTACTC,"12.4 upbm affinity estimate (log intensity, higher = more binding, comparable within an allelic series)"
7,CGGCTGTA,"9.81 upbm affinity estimate (log intensity, higher = more binding, comparable within an allelic series)"
8,ATGCGTCC,"9.7 upbm affinity estimate (log intensity, higher = more binding, comparable within an allelic series)"
9,CCTCTTCA,"12.5 upbm affinity estimate (log intensity, higher = more binding, comparable within an allelic series)"
10,AAAGAGGC,"11.7 upbm affinity estimate (log intensity, higher = more binding, comparable within an allelic series)"
11,ATGTGCGC,"9.81 upbm affinity estimate (log intensity, higher = more binding, comparable within an allelic series)"
12,ACCGCAAC,"9.55 upbm affinity estimate (log intensity, higher = more binding, comparable within an allelic series)"
13,ACGCCGCA,"9.67 upbm affinity estimate (log intensity, higher = more binding, comparable within an allelic series)"
14,TCCGGACA,"9.56 upbm affinity estimate (log intensity, higher = more binding, comparable within an allelic series)"
15,GCGGCGAC,"9.68 upbm affinity estimate (log intensity, higher = more binding, comparable within an allelic series)"
16,CGGAATCA,"9.89 upbm affinity estimate (log intensity, higher = more binding, comparable within an allelic series)"
17,TCCACTAA,"11.6 upbm affinity estimate (log intensity, higher = more binding, comparable within an allelic series)"
18,AGACTGAC,"9.52 upbm affinity estimate (log intensity, higher = more binding, comparable within an allelic series)"
19,ACATGCAG,"9.48 upbm affinity estimate (log intensity, higher = more binding, comparable within an allelic series)"
20,GCACGGGC,"9.59 upbm affinity estimate (log intensity, higher = more binding, comparable within an allelic series)"

# Target: T2, NKX2-4 (Homo sapiens, UniProt Q9H2Z4 175-261, T231S)
# T2 sequence: T1 sequence with L43P, T57S
# Test: PBM; 200 nM protein, PBS
# Conditions: dsDNA, one strand shown
row,Sequence,binding signal
1,CACTTTGA,"12 upbm affinity estimate (log intensity, higher = more binding, comparable within an allelic series)"
2,ACTCATAG,"11.8 upbm affinity estimate (log intensity, higher = more binding, comparable within an allelic series)"
3,AGAGTGAG,"11.6 upbm affinity estimate (log intensity, higher = more binding, comparable within an allelic series)"
4,CAAGCCAG,"9.62 upbm affinity estimate (log intensity, higher = more binding, comparable within an allelic series)"
5,CCAGTCAC,"9.51 upbm affinity estimate (log intensity, higher = more binding, comparable within an allelic series)"
6,ACGCCTTG,"9.81 upbm affinity estimate (log intensity, higher = more binding, comparable within an allelic series)"
7,GTACTCGA,"12.9 upbm affinity estimate (log intensity, higher = more binding, comparable within an allelic series)"
8,CCGACGTC,"9.13 upbm affinity estimate (log intensity, higher = more binding, comparable within an allelic series)"
9,CCGAGACG,"9.47 upbm affinity estimate (log intensity, higher = more binding, comparable within an allelic series)"
10,ACGGCGCC,"9.62 upbm affinity estimate (log intensity, higher = more binding, comparable within an allelic series)"
11,GCTGTGCA,"9.66 upbm affinity estimate (log intensity, higher = more binding, comparable within an allelic series)"
12,AAGAGGGG,"12.2 upbm affinity estimate (log intensity, higher = more binding, comparable within an allelic series)"
13,ACCTGGGC,"9.68 upbm affinity estimate (log intensity, higher = more binding, comparable within an allelic series)"
14,TCCACTCA,"12.8 upbm affinity estimate (log intensity, higher = more binding, comparable within an allelic series)"
15,ATGAGTGG,"12.8 upbm affinity estimate (log intensity, higher = more binding, comparable within an allelic series)"
16,AAAGTACT,"12.8 upbm affinity estimate (log intensity, higher = more binding, comparable within an allelic series)"
17,AAACCCCC,"9.77 upbm affinity estimate (log intensity, higher = more binding, comparable within an allelic series)"
18,CCGGTAAC,"9.84 upbm affinity estimate (log intensity, higher = more binding, comparable within an allelic series)"
19,CCGGCTCA,"9.64 upbm affinity estimate (log intensity, higher = more binding, comparable within an allelic series)"
20,CTGCGTCC,"9.72 upbm affinity estimate (log intensity, higher = more binding, comparable within an allelic series)"

row,Sequence,binding signal
1,AAAATGCG,"9.83 upbm affinity estimate (log intensity, higher = more binding, comparable within an allelic series)"
2,GAGTGCCA,"12.3 upbm affinity estimate (log intensity, higher = more binding, comparable within an allelic series)"
3,CGGCGTTA,"9.61 upbm affinity estimate (log intensity, higher = more binding, comparable within an allelic series)"
4,ATCACACC,"9.93 upbm affinity estimate (log intensity, higher = more binding, comparable within an allelic series)"
5,CAAACCCG,"9.55 upbm affinity estimate (log intensity, higher = more binding, comparable within an allelic series)"
6,GAGTACTC,"12.8 upbm affinity estimate (log intensity, higher = more binding, comparable within an allelic series)"
7,CGGCTGTA,"9.8 upbm affinity estimate (log intensity, higher = more binding, comparable within an allelic series)"
8,ATGCGTCC,"9.56 upbm affinity estimate (log intensity, higher = more binding, comparable within an allelic series)"
9,CCTCTTCA,"12.8 upbm affinity estimate (log intensity, higher = more binding, comparable within an allelic series)"
10,AAAGAGGC,"11.9 upbm affinity estimate (log intensity, higher = more binding, comparable within an allelic series)"
11,ATGTGCGC,"9.85 upbm affinity estimate (log intensity, higher = more binding, comparable within an allelic series)"
12,ACCGCAAC,"9.45 upbm affinity estimate (log intensity, higher = more binding, comparable within an allelic series)"
13,ACGCCGCA,"9.65 upbm affinity estimate (log intensity, higher = more binding, comparable within an allelic series)"
14,TCCGGACA,"9.6 upbm affinity estimate (log intensity, higher = more binding, comparable within an allelic series)"
15,GCGGCGAC,"9.58 upbm affinity estimate (log intensity, higher = more binding, comparable within an allelic series)"
16,CGGAATCA,"9.89 upbm affinity estimate (log intensity, higher = more binding, comparable within an allelic series)"
17,TCCACTAA,"11.7 upbm affinity estimate (log intensity, higher = more binding, comparable within an allelic series)"
18,AGACTGAC,"9.58 upbm affinity estimate (log intensity, higher = more binding, comparable within an allelic series)"
19,ACATGCAG,"9.63 upbm affinity estimate (log intensity, higher = more binding, comparable within an allelic series)"
20,GCACGGGC,"9.54 upbm affinity estimate (log intensity, higher = more binding, comparable within an allelic series)"
